Compounds without any hit were thinned out: in the full panel of roughly 83,000, 20% have a hit.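 Note: values are percent growth. 100 is the growth of untreated cells, values between 100 and 0 indicate rising inhibition; between -100 and 0 indicates cell death.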 Activity calls are given as the source filed them. Rule for the calls: active = growth percent below 10; inactive = the rest.
Each compound was assayed on MDA-MB-468 breast (assay: NCI-60 one-dose screen, 48 h (100 = growth as untreated, 0 = no growth, -100 = all killed)). Details: 10 µM unless noted.

| Compound | growth |
| --- | --- |
| COc1ccccc1/C=C/[N+](=O)[O-] | 22.6% (inactive) |
| O=Cc1cn(Cc2ccc(Cl)cc2)c2ccccc12 | -45% (active) |
| N#C[Se]CCN1C(=O)c2ccccc2C1=O | 20.4% (inactive) |
| CC1=C2C(=O)[C@H]3[C@@H](CC=C4C[C@@H](O)CC[C@@]43C)[C@@H]2CC[C@]12O[C@@H]1C[C@H](C)CN[C@H]1[C@H]2C | 85.6% (inactive) |
| CC1=C2C(=O)[C@](C)(CO)C=C2C(=O)[C@](C)(O)C12CC2 | -69.8% (active) |
| CC(C)(C)NCC(O)c1ccccc1Cl (stereo not drawn) | -12.6% (active) |
| CNC(=O)Oc1ccc(N(C)C)cc1C(C)C | 74.8% (inactive) |
| C=CC1CN2CCC1CC2C(O)c1ccnc2ccccc12 (stereo not drawn) | 107% (inactive) |
| N#CC1(c2ccccc2)CCN(Cc2ccccc2)CC1 | 90.2% (inactive) |
| O=C(Nc1ccc(O)cc1)C(Cl)(Cl)Cl | 95.2% (inactive) |
| O=C(O)C1C(C(=O)O)C2(Cl)C(Cl)=C(Cl)C1(Cl)C2(Cl)Cl.[Hg] (stereo not drawn) | 58.4% (inactive) |
| CCCCN(CCCC)P(=O)(Oc1ccccc1)Oc1ccccc1 | 39.2% (inactive) |
| O=P(Oc1ccc(Cl)cc1)(N1CC1)N1CC1 | 54.1% (inactive) |
| CCn1nccc1NC(=O)C(=O)c1cn(Cc2ccc(F)cc2)c2cccc(OC)c12 | 102% (inactive) |
| NC(=O)SCC(=O)Nc1ccc([As](=O)(O)O)cc1 | 87.2% (inactive) |
| N#CCCNc1ccccc1 | 108% (inactive) |
| CCNc1nc(Cl)nc(NCC)n1 | 106% (inactive) |
| CC(=O)N1N=C(c2ccccc2)CC1c1sc(N(CCCl)CCCl)nc1Cl (stereo not drawn) | 92.6% (inactive) |
